The text below walks through data of PubChem BioAssay AID651551 (Sanford-Burnham Center for Chemical Genomics, 2012).

In this experiment the target is PEG-3 (UniProt Q6IN02). Nature of the experiment: GAPDH versus PEG-3 reporter suppression – cell-based, luminescence, counter-screen for PEG-3 promoter inhibitor project, SAR follow-up (AID 651551). To be noted: HeLa PEG-Prom / GAPDH luciferase reporter, 6 or 24 h, run 2, 6 h; at 99 µM (top of the series). (In general: A counterscreen serves to expose hits that act by an unwanted route or on another target.)
In the case of `CCCn1nc(C(=O)Nc2nc(-c3ccccn3)cs2)c2ccccc2c1=O`, the inhibition % (higher = more inhibition) was found to be 44.6%.
Regarding `O=C(Nc1nc2ccccc2s1)c1nn(-c2ccccc2)c(=O)c2ccccc12`, the inhibition % (higher = more inhibition) was -4.43%.
Turning to `COc1ccc(-n2nc(C(=O)NCC(=O)Nc3ccc(OC)c(OC)c3)c3ccccc3c2=O)cc1`, the inhibition % (higher = more inhibition) came out at 13.5%.
As for `Cc1ccc(Cl)cc1Nc1nc(-c2sc(NC(=O)c3ccco3)nc2C)cs1`, the inhibition % (higher = more inhibition) was 37%.
Next, `COc1ccccc1Nc1nc(-c2sc(NC(=O)c3ccco3)nc2C)cs1`: -0.291%; `COc1ccc(Cl)cc1Nc1nc(-c2sc(NC(=O)c3ccccc3)nc2C)cs1`: 42.5%; `CCCn1nc(C(=O)Nc2nc3ccccc3s2)c2ccccc2c1=O`: 21.8%.
For `Cc1cc(NC(=O)c2ccccc2C(F)(F)F)n(-c2nc3ccccc3[nH]2)n1`, the inhibition % (higher = more inhibition) was determined as 88.2%.
For the compound `CCn1cc(C(=O)NCc2ccco2)c(=O)c2cc(S(=O)(=O)N3CCCC3)ccc21`, the inhibition % (higher = more inhibition) was -0.291%.
Turning to `Cc1nc(NC(=O)c2ccccc2)sc1-c1csc(Nc2ccccc2Cl)n1`, the inhibition % (higher = more inhibition) was found to be 7.99%.
In the case of `Cc1nc(NC(=O)c2ccccc2)sc1-c1csc(Nc2ccccc2)n1`, the inhibition % (higher = more inhibition) was determined as 5.23%.
Regarding `CCCn1nc(C(=O)Nc2nc(-c3ccncc3)cs2)c2ccccc2c1=O`, the inhibition % (higher = more inhibition) is 7.03%.
As for `Cc1cc(NC(=O)c2ccccc2)n(-c2nc3ccccc3[nH]2)n1`, the inhibition % (higher = more inhibition) turned out to be 17.6%.
Next, `Cc1cc(NC(=O)c2ccccc2C)n(-c2nc3ccccc3[nH]2)n1`: 41.1%.
In the case of `CCn1nc(C(=O)Nc2nc(-c3ccccn3)cs2)c2ccccc2c1=O`, the inhibition % (higher = more inhibition) was 39.9%.
Turning to `Cc1nc(NC(=O)c2ccccc2)sc1-c1csc(Nc2cccc(Cl)c2C)n1`, the inhibition % (higher = more inhibition) is 32.8%.
For `COCCCNC(=O)c1ccc(Cn2c(=O)c3ccccc3n(Cc3ccccc3C#N)c2=O)cc1` the value was 23.2%.
